Several values for one entry are separate records, joined by “and”; a condition that tells them apart may be missing. Identical values can stand only once.
Legend:
Test in all cases: thermal shift delta Tm vs DMSO control; higher = stronger stabilization (binding)
Settings in all cases: 12.5 µM; protein concentration 2 µM
[1] = system: LOC_OS01G01410-cb001
Method in brief: (§1)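 Rice kinase domain constructs, made in E. coli and purified, were placed in 96-well plates at 2 μM in 19.5 μl of 100 mM potassium phosphate pH 7.5, 150 mM NaCl, 10% glycerol and 5 × SYPRO Orange, with compound in DMSO. A temperature ramp from 25°C to 95°C at 0.05°C/s was used for differential scanning fluorimetry. The melting temperature shift is a triplicate mean compared with DMSO-only protein, derived from Boltzmann fits.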

[2] = system: LOC_OS01G02750-cb003
Method in brief: as §1

[3] = system: LOC_OS01G10900-cb004
Method in brief: as §1

[4] = system: LOC_OS01G13800-cb001
Method in brief: as §1

[5] = system: LOC_OS01G14860-cb001
Method in brief: as §1

[6] = system: LOC_OS01G21960-cb002
Method in brief: as §1

[7] = system: LOC_OS01G39600-cb002
Method in brief: as §1

[8] = system: LOC_OS01G48390-cb002
Method in brief: as §1

[9] = system: LOC_OS01G51400-cb002
Method in brief: as §1

[10] = system: T1, LOC_OS01G52050-cb004
T1 sequence (whole entry): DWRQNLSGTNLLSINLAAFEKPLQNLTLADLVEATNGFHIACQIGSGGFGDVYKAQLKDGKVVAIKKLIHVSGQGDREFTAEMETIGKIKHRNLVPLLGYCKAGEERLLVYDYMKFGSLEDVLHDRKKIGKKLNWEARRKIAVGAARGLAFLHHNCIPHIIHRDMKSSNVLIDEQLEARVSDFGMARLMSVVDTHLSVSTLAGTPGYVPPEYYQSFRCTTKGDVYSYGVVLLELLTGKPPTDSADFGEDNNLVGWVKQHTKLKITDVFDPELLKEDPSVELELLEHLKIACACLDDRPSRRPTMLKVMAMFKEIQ
Method in brief: as §1
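Further: purified Escherichia coli-expressed rice kinase domain construct.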

| SMILES | thermal shift delta Tm [1] | thermal shift delta Tm [2] | thermal shift delta Tm [3] | thermal shift delta Tm [4] | thermal shift delta Tm [5] | thermal shift delta Tm [6] | thermal shift delta Tm [7] | thermal shift delta Tm [8] | thermal shift delta Tm [9] | thermal shift delta Tm [10] |
| --- | --- | --- | --- | --- | --- | --- | --- | --- | --- | --- |
| Cc1cc(Nc2cc(N3CCN(C)CC3)nc(/C=C/c3ccccc3)n2)n[nH]1 | 2.2 °C | 1.8 °C | 1.93 °C | -0.23 °C | 2.99 °C | 2.75 °C | 2.83 °C | 2.45 °C | 0.24 °C | 3.7 °C |
| COCCNCc1ccc(-c2cc3nccc(Oc4ccc(NC(=O)C5(C(=O)Nc6ccc(F)cc6)CC5)cc4F)c3s2)nc1 [Sitravatinib (MGCD516)] | 4.2 °C | 7.38 °C | 4.89 °C | -0.17 °C | 3.69 °C | 0.72 °C | 0.85 °C | 6.78 °C | 0.58 °C | 4.17 °C |
| COC1(c2sc3c(N4CCOCC4)nc(-c4cnc(N)nc4)nc3c2C)COC1 | 1.79 °C | -0.24 °C | 1.43 °C | 0.47 °C | 0.4 °C | 0.39 °C | 0.28 °C | 0 °C | -0.11 °C | 0.03 °C |
| CCS(=O)(=O)N1CC(CC#N)(n2cc(-c3ncnc4[nH]ccc34)cn2)C1 | 0.57 °C | 1.52 °C | 0.33 °C | 0.37 °C | 2.29 °C | 1.23 °C | 0.17 °C | 0.14 °C | 0.39 °C | 1.36 °C |
| COc1cc(OC)cc(N(CCNC(C)C)c2ccc3ncc(-c4cnn(C)c4)nc3c2)c1 | 0.55 °C | 1.27 °C | 0.16 °C | 0.03 °C | 0.57 °C | 0.2 °C | 1.11 °C | 2.48 °C | 0.26 °C | 2.05 °C |
| CS(=O)(=O)CCNCc1ccc(-c2ccc3ncnc(Nc4ccc(OCc5cccc(F)c5)c(Cl)c4)c3c2)o1 | 1.42 °C | 0.57 °C | -0.68 °C | 0.49 °C | 0.2 °C | 0.5 °C | 0.33 °C | 0.41 °C | 0.31 °C | 0.63 °C |
| COc1cc(Nc2ncc(F)c(Nc3ccc4c(n3)N(COP(=O)(O)O)C(=O)C(C)(C)O4)n2)cc(OC)c1OC [R788 (Fostamatinib) Disodium] | 0.8 °C | 1.55 °C | 0.2 °C | 0.19 °C | 1.64 °C | 1.94 °C | 5.17 °C | 0.57 °C | 0.49 °C | 1.51 °C |
| C[C@@H]1CN(CC(=O)Nc2ccc3c(c2)Cc2cccc(-c4cc(=O)cc(N5CCOCC5)o4)c2S3)C[C@H](C)O1 | 0.15 °C | 1.53 °C | 0.85 °C | 0.28 °C | 1.89 °C | 0.63 °C | -0.34 °C | 0.3 °C | 0.05 °C | 0.42 °C |
| CCN(CC)CCNC(=O)c1c(C)[nH]c(/C=C2\C(=O)Nc3ccc(F)cc32)c1C [Sunitinib Malate] | 4.49 °C | 1.04 °C | 0.54 °C | -0.1 °C | 1.29 °C | 2.13 °C | 2.58 °C | 2.08 °C | 0 °C | 7.04 °C |
| N#CCNC(=O)c1ccc(-c2ccnc(Nc3ccc(N4CCOCC4)cc3)n2)cc1 [Momelotinib (CYT387)] | 2.55 °C | 0.08 °C | 1.02 °C | 0.1 °C | 5.59 °C | 2.72 °C | 2.38 °C | 0.91 °C | 0.13 °C | 3.27 °C |
| CNC(=O)c1ccc(C)c(-n2c(C)cc(OCc3ccc(F)cc3F)c(Br)c2=O)c1 | -0.05 °C | 0.1 °C | 0.26 °C | 0.31 °C | -0.06 °C | 0.34 °C | -0.13 °C | 0.65 °C | 0.44 °C | 0.41 °C |
| O=C1Nc2ccccc2/C1=C1/Nc2ccccc2C1=O [Indirubin] | 1.5 °C | -0.12 °C | 3.43 °C | -0.14 °C | 3.18 °C | 0.67 °C | -4.22 °C | 0.94 °C | 0.43 °C | 0.55 °C |
| C[C@@H]1COCCN1c1cc(C2([S@](C)(=N)=O)CC2)nc(-c2cc[nH]c3nccc2-3)n1 | 0.28 °C | 0.13 °C | -0.04 °C | 0.31 °C | -0.19 °C | -0.02 °C | -0.99 °C | -0.04 °C | -0.01 °C | -0.09 °C |
| O=C(NOCCO)c1ccc2cncn2c1Nc1ccc(I)cc1F | 1.18 °C | 5.7 °C | 1.31 °C | 1.55 °C | 3.41 °C | 0.59 °C | -0.21 °C | 1.12 °C | 0.54 °C | 0.41 °C |
| Cc1cc(CN2CCN(c3c(Br)cnc4nc(-c5ccc(N6CCN(C)CC6)cc5)[nH]c34)CC2)no1 | 4.15 °C | 1.45 °C | 1.57 °C | 0.82 °C | 0.83 °C | 2.01 °C | 4.92 °C | 3.13 °C | 0.84 °C | 0.67 °C |
| CCOC(=O)c1cnc2ccc(-c3cncc(NS(=O)(=O)c4ccccc4)c3)cn12 | 1.19 °C | 2.3 °C | 1.17 °C | 0.29 °C | 0.13 °C | 1.06 °C | 0.33 °C | 0.35 °C | 0.6 °C | 0.54 °C |
| COc1ccc2c(Oc3ccc(NC(=O)c4c(C)n(CC(C)(C)O)n(-c5ccccc5)c4=O)nc3)ccnc2c1 | 0.36 °C | 1.62 °C | 0.28 °C | -0.07 °C | 1.58 °C | 0.62 °C | -0.29 °C | 0.51 °C | 0.18 °C | 1.2 °C |
| C[C@@H]1CCN(C(=O)CC#N)C[C@@H]1N(C)c1ncnc2[nH]ccc12 | 0.9 °C and -0.07 °C | 0.59 °C and 1.29 °C | 1.82 °C and 1.15 °C | -0.91 °C and -0.21 °C | 0.33 °C and 0.19 °C | 0.43 °C and 0.81 °C | 1.17 °C and 1.71 °C | 1.08 °C and 0.82 °C | 0.59 °C and 0.38 °C | 0.05 °C and 0.04 °C |
| NC1(c2ccc(-c3nc4ccn5c(=O)[nH]nc5c4cc3-c3ccccc3)cc2)CCC1 | 0.94 °C | -0.51 °C | 0.16 °C | 0.23 °C | 0.18 °C | -0.02 °C | 0.19 °C | 0.18 °C | -0.13 °C | 0.16 °C |

From the supplement of paper PMC9694430
